Data as given in ChEMBL document CHEMBL3988442, “University of Dundee, Small-Polar-MMV Screening Library” (2021).
For part of these data: Results with a measured potency or affinity are listed apart.

What was measured:
Set-up in all cases: scale not given: direction of the effect not stated beside the values
[1] = molecular target: Protein translocase subunit SecA (Escherichia coli (strain K12)) (UniProt P10408); test: Assay to Identify E. coli SecA ATPase Inhibitors; assay type: functional; settings: 30 µM
[2] = molecular target: T1, Ubiquitin-activating enzyme e1, putative (Leishmania donovani (strain BPK282A1)) (UniProt E9BSI1); test: Leishmania donovani Ubiquitin Activating Enzyme (LdE1); assay type: functional; settings: 30 µM
T1 sequence (whole entry): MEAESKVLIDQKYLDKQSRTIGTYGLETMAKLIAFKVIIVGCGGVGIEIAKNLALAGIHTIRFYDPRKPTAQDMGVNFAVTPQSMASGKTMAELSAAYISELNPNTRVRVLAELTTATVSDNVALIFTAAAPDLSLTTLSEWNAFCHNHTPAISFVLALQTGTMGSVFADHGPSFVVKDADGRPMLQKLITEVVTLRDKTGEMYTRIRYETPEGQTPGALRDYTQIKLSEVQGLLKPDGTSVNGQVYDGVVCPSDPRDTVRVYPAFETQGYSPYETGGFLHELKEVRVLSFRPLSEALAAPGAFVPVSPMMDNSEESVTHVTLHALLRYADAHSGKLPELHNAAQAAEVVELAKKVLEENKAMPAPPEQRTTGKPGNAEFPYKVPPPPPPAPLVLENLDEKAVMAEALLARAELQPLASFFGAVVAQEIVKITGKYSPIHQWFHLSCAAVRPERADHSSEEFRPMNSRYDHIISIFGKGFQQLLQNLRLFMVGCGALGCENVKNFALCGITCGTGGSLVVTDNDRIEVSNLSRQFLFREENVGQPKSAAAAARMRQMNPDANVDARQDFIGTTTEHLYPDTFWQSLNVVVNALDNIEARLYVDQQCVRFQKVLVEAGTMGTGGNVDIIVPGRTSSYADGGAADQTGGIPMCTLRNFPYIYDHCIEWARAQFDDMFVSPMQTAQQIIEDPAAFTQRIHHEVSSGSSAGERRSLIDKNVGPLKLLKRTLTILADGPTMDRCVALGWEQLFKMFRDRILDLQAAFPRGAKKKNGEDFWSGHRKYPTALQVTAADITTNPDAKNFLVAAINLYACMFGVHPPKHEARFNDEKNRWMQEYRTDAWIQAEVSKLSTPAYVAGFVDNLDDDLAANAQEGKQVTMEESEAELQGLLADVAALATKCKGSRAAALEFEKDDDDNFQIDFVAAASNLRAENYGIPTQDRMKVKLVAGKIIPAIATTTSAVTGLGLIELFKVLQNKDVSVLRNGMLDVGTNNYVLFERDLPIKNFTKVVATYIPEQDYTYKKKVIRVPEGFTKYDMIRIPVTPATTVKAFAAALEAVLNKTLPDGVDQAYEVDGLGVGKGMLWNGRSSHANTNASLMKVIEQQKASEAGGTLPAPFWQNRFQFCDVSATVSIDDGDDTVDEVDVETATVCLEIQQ

[3] = molecular target: AMP-activated protein kinase, AMPK (Homo sapiens) (UniProt P54646+O43741+P54619+Q9UGJ0+Q9Y478+Q13131+Q9UGI9); test: AMP-dependent Kinase enzyme assay. An in vitro enzyme assay that detects ADP turnover that is directly proportional to AMPK activity. This uses naive AMPK that is activated during the assay with MK-8722; assay type: functional; settings: 30 µM
[4] = molecular target: Sialic acid-binding Ig-like lectin 9 (Homo sapiens) (UniProt Q9Y336); test: Hs-Siglec9 ALPHAscreen SOP 20170721; settings: 10 µM
Trypanosoma cruzi = test: Trypanosoma cruzi phosphomannomutase and mannose-1-phosphate guanylyltransferase assay; assay type: functional; settings: 10 µM
[5] = molecular target: T2, Arginase-2, mitochondrial (Homo sapiens) (UniProt P78540); test: in vitro enzyme assay to detect the production of urea directly proportional to the activity of Arginase II; assay type: functional; settings: 33.3 µM; note: in the data most compounds retested in dose-response had high values
T2 sequence (whole entry): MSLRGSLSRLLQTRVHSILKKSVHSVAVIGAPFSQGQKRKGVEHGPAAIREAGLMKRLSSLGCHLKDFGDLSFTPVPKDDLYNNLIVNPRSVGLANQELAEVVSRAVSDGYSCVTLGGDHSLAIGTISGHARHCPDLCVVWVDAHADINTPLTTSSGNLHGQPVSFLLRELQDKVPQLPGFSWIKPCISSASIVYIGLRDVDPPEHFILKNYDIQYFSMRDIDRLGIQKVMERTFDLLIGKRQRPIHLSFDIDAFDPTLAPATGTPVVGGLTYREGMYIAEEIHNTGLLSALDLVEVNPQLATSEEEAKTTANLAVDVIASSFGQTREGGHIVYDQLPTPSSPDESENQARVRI

[6] = molecular target: T3, Proteasome subunit beta (Trypanosoma cruzi) (UniProt O96673); test: Trypanosoma cruzi proteasome chymotrypsin-like activity (TcProtChymo) assay.; note: in the data most compounds retested in dose-response had high values; assay type: functional; settings: 9.37 µM
T3 sequence (whole entry): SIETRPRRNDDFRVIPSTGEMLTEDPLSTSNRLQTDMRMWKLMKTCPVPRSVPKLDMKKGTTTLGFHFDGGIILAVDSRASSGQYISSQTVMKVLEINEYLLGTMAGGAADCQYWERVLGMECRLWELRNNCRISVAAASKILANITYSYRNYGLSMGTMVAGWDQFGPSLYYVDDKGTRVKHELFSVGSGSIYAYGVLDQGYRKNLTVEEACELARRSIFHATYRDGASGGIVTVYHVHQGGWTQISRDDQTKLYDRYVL

Homo sapiens = organism: Homo sapiens; test: To identify inhibition of the IFN signalling (Jak-Stat) pathway via expression of an eGFP reporter gene under the control of an IFN-stimulated response element (ISRE) containing MxA promoter.; assay type: functional; settings: 30 µM
[7] = molecular target: T4, Tyrosyl-tRNA synthetase, putative (Trypanosoma cruzi (strain CL Brener)) (UniProt Q4DSP6); test: Trypanosoma cruzi tyrosyl tRNA synthetase (TcYRS) _High Tyrosine SOP; assay type: functional; settings: 30 µM; note: in the data most compounds retested in dose-response had high values
T4 sequence (whole entry): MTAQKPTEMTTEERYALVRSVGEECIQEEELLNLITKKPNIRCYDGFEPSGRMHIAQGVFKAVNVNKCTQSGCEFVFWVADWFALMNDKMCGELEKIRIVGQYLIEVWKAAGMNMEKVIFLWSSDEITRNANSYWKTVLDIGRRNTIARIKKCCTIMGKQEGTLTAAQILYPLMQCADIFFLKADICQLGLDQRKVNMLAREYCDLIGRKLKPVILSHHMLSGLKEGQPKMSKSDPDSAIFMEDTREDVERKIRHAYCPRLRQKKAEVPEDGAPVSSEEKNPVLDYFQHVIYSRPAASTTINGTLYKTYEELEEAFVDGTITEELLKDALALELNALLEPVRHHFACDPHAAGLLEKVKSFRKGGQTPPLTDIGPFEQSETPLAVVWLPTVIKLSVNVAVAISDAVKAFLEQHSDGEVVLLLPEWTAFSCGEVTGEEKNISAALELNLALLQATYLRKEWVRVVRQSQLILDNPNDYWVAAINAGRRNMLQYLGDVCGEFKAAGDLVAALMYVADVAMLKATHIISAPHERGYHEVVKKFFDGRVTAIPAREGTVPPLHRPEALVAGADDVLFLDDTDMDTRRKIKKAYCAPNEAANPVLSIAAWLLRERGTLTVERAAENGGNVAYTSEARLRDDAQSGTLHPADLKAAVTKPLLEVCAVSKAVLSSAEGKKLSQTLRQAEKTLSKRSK

[8] = molecular target: T4, Tyrosyl-tRNA synthetase, putative (Trypanosoma cruzi (strain CL Brener)); test: Trypanosoma cruzi tyrosyl tRNA synthetase (TcYRS) SOP; assay type: functional; settings: 30 µM
[9] = molecular target: Chromo domain-containing protein 1 (Saccharomyces cerevisiae (strain ATCC 204508 / S288c) (Baker's yeast)) (UniProt P32657); test: ScCHD-1 Enzyme Inhibition Assay; assay type: functional; settings: 30 µM; note: in the data most compounds retested in dose-response had high values
Chain of Chromo domain-containing protein 1 (Saccharomyces cerevisiae (strain ATCC 204508 / S288c) (Baker's yeast)) (P32657 whole entry, the tested form may be a part): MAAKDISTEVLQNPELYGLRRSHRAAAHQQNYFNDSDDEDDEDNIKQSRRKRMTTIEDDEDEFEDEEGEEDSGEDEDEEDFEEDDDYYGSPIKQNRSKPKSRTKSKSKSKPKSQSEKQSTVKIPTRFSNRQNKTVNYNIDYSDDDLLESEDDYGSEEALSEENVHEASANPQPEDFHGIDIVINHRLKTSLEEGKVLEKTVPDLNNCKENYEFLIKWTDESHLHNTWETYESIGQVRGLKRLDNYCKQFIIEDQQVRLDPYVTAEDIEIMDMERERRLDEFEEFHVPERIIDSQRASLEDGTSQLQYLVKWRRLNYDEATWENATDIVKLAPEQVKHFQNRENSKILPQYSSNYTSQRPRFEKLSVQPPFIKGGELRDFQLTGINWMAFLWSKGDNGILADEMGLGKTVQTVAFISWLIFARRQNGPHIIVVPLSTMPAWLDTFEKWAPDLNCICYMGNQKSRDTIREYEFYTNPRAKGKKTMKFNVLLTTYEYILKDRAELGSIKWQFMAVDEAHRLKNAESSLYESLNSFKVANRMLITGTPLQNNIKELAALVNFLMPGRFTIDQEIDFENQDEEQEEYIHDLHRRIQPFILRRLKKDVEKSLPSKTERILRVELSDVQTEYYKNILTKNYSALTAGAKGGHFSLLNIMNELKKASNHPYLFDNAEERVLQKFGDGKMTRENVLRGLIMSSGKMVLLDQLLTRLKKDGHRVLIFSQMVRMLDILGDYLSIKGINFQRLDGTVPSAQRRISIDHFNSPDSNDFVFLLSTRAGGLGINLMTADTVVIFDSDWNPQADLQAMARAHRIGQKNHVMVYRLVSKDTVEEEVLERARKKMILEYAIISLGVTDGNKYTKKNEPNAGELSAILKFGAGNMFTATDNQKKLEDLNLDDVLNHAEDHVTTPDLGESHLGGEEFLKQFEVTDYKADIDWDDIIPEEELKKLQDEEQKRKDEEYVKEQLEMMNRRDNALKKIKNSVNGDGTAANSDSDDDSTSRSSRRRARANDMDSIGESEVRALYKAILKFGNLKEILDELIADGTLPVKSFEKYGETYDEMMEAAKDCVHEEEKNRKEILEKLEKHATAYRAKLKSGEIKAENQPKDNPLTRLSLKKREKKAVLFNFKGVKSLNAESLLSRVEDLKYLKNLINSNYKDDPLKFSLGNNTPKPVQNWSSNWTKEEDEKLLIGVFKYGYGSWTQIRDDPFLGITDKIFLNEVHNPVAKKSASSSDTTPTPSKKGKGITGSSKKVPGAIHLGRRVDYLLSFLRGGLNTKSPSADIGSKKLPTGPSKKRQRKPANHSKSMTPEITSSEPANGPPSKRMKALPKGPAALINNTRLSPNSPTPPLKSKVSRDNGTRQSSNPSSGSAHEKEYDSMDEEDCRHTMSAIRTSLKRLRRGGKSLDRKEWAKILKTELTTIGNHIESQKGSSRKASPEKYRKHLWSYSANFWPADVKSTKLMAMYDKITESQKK

Chain of Protein translocase subunit SecA (Escherichia coli (strain K12)) (P10408 whole entry): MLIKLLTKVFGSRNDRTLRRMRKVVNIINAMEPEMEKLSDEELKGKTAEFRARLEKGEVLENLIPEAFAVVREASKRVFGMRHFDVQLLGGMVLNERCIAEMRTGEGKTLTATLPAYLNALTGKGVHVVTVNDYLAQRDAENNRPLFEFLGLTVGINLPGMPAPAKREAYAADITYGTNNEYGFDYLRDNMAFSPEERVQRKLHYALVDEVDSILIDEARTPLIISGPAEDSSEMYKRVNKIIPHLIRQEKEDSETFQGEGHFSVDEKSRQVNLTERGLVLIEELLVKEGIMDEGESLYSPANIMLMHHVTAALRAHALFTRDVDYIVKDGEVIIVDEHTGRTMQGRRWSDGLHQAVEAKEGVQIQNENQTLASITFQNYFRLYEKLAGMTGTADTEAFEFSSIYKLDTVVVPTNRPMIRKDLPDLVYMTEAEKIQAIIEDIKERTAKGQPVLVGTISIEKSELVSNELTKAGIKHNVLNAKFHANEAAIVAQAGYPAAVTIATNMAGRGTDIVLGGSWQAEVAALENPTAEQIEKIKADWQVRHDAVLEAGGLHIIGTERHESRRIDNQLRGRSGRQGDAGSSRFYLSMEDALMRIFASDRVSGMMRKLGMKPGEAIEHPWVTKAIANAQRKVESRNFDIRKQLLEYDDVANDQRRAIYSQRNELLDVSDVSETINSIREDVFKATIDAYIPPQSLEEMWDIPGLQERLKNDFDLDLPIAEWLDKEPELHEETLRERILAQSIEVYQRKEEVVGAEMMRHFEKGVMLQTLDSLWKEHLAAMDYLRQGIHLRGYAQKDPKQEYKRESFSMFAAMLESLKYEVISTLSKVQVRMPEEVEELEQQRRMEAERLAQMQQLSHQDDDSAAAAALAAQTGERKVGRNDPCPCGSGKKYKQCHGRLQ
Chain of Sialic acid-binding Ig-like lectin 9 (Homo sapiens) (Q9Y336 whole entry): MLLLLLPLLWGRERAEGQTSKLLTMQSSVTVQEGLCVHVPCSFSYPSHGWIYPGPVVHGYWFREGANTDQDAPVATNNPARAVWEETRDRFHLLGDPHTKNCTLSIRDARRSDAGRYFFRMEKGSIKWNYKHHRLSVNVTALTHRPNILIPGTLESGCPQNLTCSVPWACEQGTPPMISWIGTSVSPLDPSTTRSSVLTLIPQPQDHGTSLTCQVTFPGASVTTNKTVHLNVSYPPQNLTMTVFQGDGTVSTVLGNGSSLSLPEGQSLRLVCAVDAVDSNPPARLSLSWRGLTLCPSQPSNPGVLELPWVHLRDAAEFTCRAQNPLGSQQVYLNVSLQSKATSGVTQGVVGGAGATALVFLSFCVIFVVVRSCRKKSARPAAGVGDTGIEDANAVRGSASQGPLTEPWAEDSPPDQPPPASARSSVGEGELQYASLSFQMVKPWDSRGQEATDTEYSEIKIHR

| SMILES | Percent Effect [1] | Percent Effect [2] | Percent Effect [3] | Percent Effect [4] | Percent Effect (Trypanosoma cruzi) | Percent Effect [5] | Percent Effect [6] | Percent Effect (Homo sapiens) | Percent Effect [7] | Percent Effect [8] | Percent Effect [9] |
| --- | --- | --- | --- | --- | --- | --- | --- | --- | --- | --- | --- |
| c1cnc(N2CCCC(NCc3cccc4c3OCCO4)C2)nc1 (stereo unspecified) | -0.886% | -5.41% | -2.02% | -1.18% | 3.87% | -4.81% | 7.21% | 10.1% | 4.43% | 3.7% | -2.9% |
| OC1(CN2CCCC2)CCCN(Cc2ccc(F)cc2Cl)C1 (stereo unspecified) | -2.56% | 0% | -4.18% | -3.78% | -7.5% | 3.12% | 12% | 5.3% | 3.83% | 11.1% | -3.94% |
| COc1ccc(OC)c(C2C3=C(COC3=O)Nc3[nH]nc(C)c32)c1 (stereo unspecified) | -1.85% | 17.3% | 0.267% | -8.04% | 5.11% | 17.1% | 3.33% | 7.65% | 4.23% | 10.3% | -11.1% |
| O=C(c1cccc2c1OCCO2)N1CCCC(n2ccnc2)C1 (stereo unspecified) | -2.67% | 5.26% | 2.73% | -0.188% | -9.77% | 3.45% | 2.17% | 13.9% | 3.43% | 4.88% | 3.23% |
| CC(NCc1ccccc1Br)c1ccc2[nH]c(=O)[nH]c2c1 (stereo unspecified) | -1.71% | -18.9% | -5.22% | 10.9% | 5.19% | -0.401% | -0.18% | 25.5% | -0.493% | 6.17% | -4.59% |
| CCN(CC1CN(Cc2ncc(C)o2)CCO1)c1cccnn1 (stereo unspecified) | -4.91% | -2.67% | -8.97% | 2.4% | 5.16% | 2.6% | 12.2% | 12% | 7.1% | 6.17% | -0.756% |
| CC(C)c1nn(C)c(N(C)C)c1CNCCC(=O)NC1CCCC1 | -6.71% | 21.1% | -15.3% | 3.05% | 10.4% | 1.08% | 13.4% | -19.1% | 7.39% | 23.5% | -6.05% |
| Cc1ccc(C(=O)NS(=O)(=O)c2cc(Cl)ccc2Cl)c(=O)[nH]1 | -2.59% | 5.41% | -4.48% | 13.3% | 4.18% | -2.4% | 4.67% | 32% | 5.94% | 23.2% | -3.61% |
| CS(=O)(=O)CC(=O)N1C[C@H]2CCC[C@@]2(COCc2ccccn2)C1 | -1.45% | 2.7% | -3.2% | 0.525% | -0.88% | 11.2% | 26% | -5.57% | 0% | 17.9% | 0.642% |
| Cc1csc(N2CCN(C(=O)CCNc3ncccn3)CC2)n1 | -4.07% | 16.2% | -2.35% | -1.96% | 1.42% | -6.41% | 5.04% | 14.1% | -61.6% | 16.1% | -9.84% |
| COc1ccc(-n2cnnc2SCC(C)(C)O)cn1 | -0.589% | 2.67% | -3.7% | 25.4% | 3.02% | 16.7% | -5.75% | 15.9% | 3.83% | 3.7% | -1.24% |
| Cc1nc(-c2ccccc2)n(CC(=O)N(C(C)C)C(C)C)n1 | -0.812% | 18.9% | -12.1% | 5.09% | 3.68% | -9.62% | 15.3% | 14.6% | 9.36% | 23.5% | -8.42% |
| CCS(=O)(=O)N1CCC(c2nnc(CN3CCOCC3)n2C)CC1 | -3.22% | 18.7% | -2.94% | 20% | 3.8% | 5.73% | 14.5% | 3.52% | 9.29% | 21% | -5.76% |
| COc1ccc(OC)c(NC(=O)NCC(O)c2ccc(F)c(F)c2)c1 (stereo unspecified) | -0.0799% | 8.86% | 8.98% | -1.21% | -5.44% | 3.23% | 15.6% | 9.13% | -1.04% | 5.06% | -21.5% |
| O=C1[C@H]2CC[C@H](CN(Cc3ccccc3OC(F)F)C2)N1CC1CC1 | 2.17% | 13.5% | 8.9% | 13.9% | 4.05% | 13.3% | 17.1% | 19% | 7.94% | 17.1% | -1.8% |
| Cc1nc(NCc2cccnc2)c2c(n1)c(C)nn2C | 0.594% | 7.79% | 5.87% | 8.94% | 2.85% | -12.4% | 7.99% | 31% | 6.45% | 18.5% | -2.21% |
| O=C(N[C@@H]1CN(Cc2ccc3c(c2)OCO3)[C@@H]2CCCO[C@@H]21)C1CC1 | -7.03% | 0% | -0.94% | 0.764% | -5.99% | -55% | 13.2% | 4.07% | 1.04% | -60% | -2.23% |
| O=C(c1ccccn1)N1CCc2nc(-c3cnccn3)nc(O)c2C1 | 0.65% | 12.2% | 8.6% | 0.354% | -3.36% | -0.232% | 11.7% | 14.4% | 4.3% | 14.3% | -12.2% |
| COc1ccc(C[C@H]2CN(c3nnc(C)s3)CC[C@@H]2OC)cc1 | -4.17% | 5.33% | -2.8% | -1.52% | 2.7% | -49.6% | 5.81% | 3.46% | -34.4% | 7.5% | 86.4% |
| CC1c2ncc(COc3cccnc3)n2CCN1C(=O)Cc1ccco1 (stereo unspecified) | -6.11% | 6.67% | 2.02% | 6.28% | -2.36% | -3.7% | 6.84% | -8.23% | 2.12% | 7.69% | 0.38% |
| CCc1nc(CN2CCCN(c3ncnc4ccccc34)CC2)no1 | 0.435% | 13% | -3.4% | 2.9% | 4.03% | -12.4% | 18.3% | 74.7% | 3.23% | 16.1% | -2.22% |
